Bioassay records: PubChem, several laboratories
NALP1 inh: NALP1 inhibition | S. cerevisiae NALP1/ASC/caspase-1 growth, X-gal OD620, 72 h | inhibition, % at 10 µM | 0.61% of 280,000 active | AID 2071; in the data active = inhibition mostly above about 24%, no sharp cut-off; inactive = mostly below about 32%
CR mimetic SO: lowers age-related superoxide in aged yeast cells. S. cerevisiae aged cells, superoxide DHE fluorescence; hits give low values. superoxide response (% of plate mean), % at 10 µM. 0.18% of 330,000 active;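 active = superoxide response under a set limit, about three screen SD below normal, cut at about 65% in these data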;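 also: yeast aged for seven days with compound at 30 °C before DHE staining; 100% = average MFI of all compound-treated wells on the plate with controls excluded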
V-ATPase pH: yeast V-ATPase proton transport regulation by pHLuorin; S. cerevisiae, pHLuorin cytosolic pH fluorescence; response, % at 10 µM; 0.37% of 350,000 active; AID 504577; in the data active = response mostly above about 7.3%, no sharp cut-off; inactive = mostly below about 5.4%; also: actives read high
PERK inh: human PERK inhibition, primary cell-based screen. Q9NZJ5. CHO PERK-DD fusion, SEAP luminescence translation reporter. inhibition, % at 5.6 µM. 0.17% of 220,000 active;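 active = inhibition above the mean inhibition of all tested compounds plus 3 SD, set separately per screening campaign, cut at about 2.9% in these data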;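 also: PERK kinase domain activated by AP20187 dimerizer at 100 nM; 0% = DMSO with dimerizer and 100% = rapamycin at 8.4 µM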
Target sequence (Q9NZJ5 whole entry, looked up, the tested form may be a part): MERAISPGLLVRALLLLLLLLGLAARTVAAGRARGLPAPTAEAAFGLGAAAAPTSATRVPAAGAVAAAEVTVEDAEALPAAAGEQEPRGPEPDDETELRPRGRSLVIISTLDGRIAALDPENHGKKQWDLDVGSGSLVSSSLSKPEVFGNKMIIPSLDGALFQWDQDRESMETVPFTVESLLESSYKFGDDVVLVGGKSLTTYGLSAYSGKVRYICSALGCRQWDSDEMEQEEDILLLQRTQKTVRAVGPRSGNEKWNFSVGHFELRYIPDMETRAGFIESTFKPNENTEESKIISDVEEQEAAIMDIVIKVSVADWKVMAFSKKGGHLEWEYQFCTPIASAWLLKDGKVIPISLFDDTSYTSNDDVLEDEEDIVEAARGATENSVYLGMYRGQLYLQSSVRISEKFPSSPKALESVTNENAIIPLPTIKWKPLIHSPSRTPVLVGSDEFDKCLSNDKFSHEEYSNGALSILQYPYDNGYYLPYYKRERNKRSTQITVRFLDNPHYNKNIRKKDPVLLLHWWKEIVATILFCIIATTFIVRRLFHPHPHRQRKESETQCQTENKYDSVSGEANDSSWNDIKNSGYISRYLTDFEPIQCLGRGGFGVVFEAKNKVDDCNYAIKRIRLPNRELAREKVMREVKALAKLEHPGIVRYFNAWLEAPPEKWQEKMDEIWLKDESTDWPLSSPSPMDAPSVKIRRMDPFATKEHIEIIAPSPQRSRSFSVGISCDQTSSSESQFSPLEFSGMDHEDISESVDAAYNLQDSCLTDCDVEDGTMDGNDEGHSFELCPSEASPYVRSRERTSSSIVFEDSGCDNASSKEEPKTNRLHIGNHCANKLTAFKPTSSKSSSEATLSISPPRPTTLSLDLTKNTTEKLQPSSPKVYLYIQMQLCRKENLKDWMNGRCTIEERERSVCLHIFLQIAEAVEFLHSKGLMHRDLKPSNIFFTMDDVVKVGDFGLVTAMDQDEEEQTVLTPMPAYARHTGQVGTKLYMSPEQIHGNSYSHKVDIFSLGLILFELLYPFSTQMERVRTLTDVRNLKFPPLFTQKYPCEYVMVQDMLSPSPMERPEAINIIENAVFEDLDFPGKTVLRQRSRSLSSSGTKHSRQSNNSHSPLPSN
NALP3 yeast inh: blocks the NALP3 inflammasome reconstituted in yeast; Yeast reconstituted NLRP3/ASC/caspase-1, beta-gal luminescence, 24 h; inhibition, % at 10 µM; 0.39% of 330,000 active; AID 2825;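 active = inhibition of 50% or more; inactive = inhibition below 50%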;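 also: plate controls were induced DMSO wells for no effect and uninduced yeast grown without galactose for full effect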
Rce1 inhib: yeast Ras-converting enzyme inhibition. Q03530. yeast membranes, quenched prenylated peptide cleavage fluorescence. calls only. 0.27% of 290,000 active;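 active = fall in fluorescence gain of 50% or more versus controls, with final raw signal at or below 3038400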;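 also: plate controls were neutral control wells for no effect and wells lacking membranes for full effect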
CR mimetic CP: confirmation of caloric restriction mimetics inhibiting yeast age-related superoxide; shares compounds with CR mimetic SO; S. cerevisiae aging, superoxide DHE fluorescence; hits give low values; superoxide response (% of plate), % at 10 µM; 1% of 850 active;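 active = superoxide signal below 65% of the plate average of sample wells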;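 also: cells aged with compound for 7 days at 30 degrees C before staining; 100% equals mean DHE fluorescence of all compound wells on the plate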
DHE fluor count: DHE fluorescence interference, counter-screen artifact; S. cerevisiae BY4741, flow cytometry; hits give low values; shares compounds with CR mimetic SO; fluorescence response, % at 10 µM; 850 tested, under 10 active;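 active = fluorescence response below 15%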;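 also: percent of the mean fluorescence averaged over all compound wells on the plate; lower means stronger quenching of DHE signal or ROS scavenging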
NALP3 yeast conf: NALP3 inhibition confirmation in yeast; 81% of 1,300 active; shares compounds with NALP3 yeast inh; yeast expressing human NALP3, luminescence; inhibition, % at 10 µM; in the data active = inhibition above about 48%
Casp1-ASC yeast: caspase-1-ASC yeast counter-screen hit. shares compounds with NALP3 yeast inh. yeast expressing Caspase-1-ASC, luminescence counter screen. inhibition, % at 10 µM. 66% of 1,000 active
NALP3 retest: retest-confirmed inhibitor of NALP3 in yeast; shares compounds with NALP3 yeast inh; inhibition, % at 10 µM; 53% of 1,000 active; yeast expressing human NALP3, luminescence read-out; AID 488794
* marks the source's active call; other numbers are inactive results; i = inactive; · = no result shown. Rows were chosen to be rich in hits. Some 1.6% of all compounds tested hit in one or more screens of this group. Rule as the data show it, unless noted: active = inhibition above about 50%; inactive = the rest.

SMILES	NALP1 inh	CR mimetic SO	V-ATPase pH	PERK inh	NALP3 yeast inh	Rce1 inhib	NALP3 yeast conf	Casp1-ASC yeast	NALP3 retest	others
COC(=O)C1=C(c2ccc(F)cc2F)C[C@@H]2CC[C@H]1N2C(=O)NC1Cc2ccccc2C1	·	113.5	-0.8	·	-136.0	·	22.1	·	·
C[C@]12CCC3C(CC[C@H]4C[C@@H](O)CC[C@]34C)[C@H]1CC[C@H]2O (stereo not given in full)	·	77.7	1.5	·	51.1*	·	57.5*	·	·	CR mimetic CP=96.9;DHE fluor count=100.8
C=C1C(C)C2C(Cc3ccccc3)NC(=O)C23OC(=O)/C=C/C(O)CCCC(C)C/C=C/C3C1O (stereo not given)	·	·	-2.6	·	·	·	·	·	·
C[C@]12CCC(=O)C[C@@H]1CC[C@@H]1[C@@H]2CC[C@@]2(C)[C@H]1CC[C@]2(C)O	12.4	·	·	2.2	·	·	·	·	·
C[C@]12CCC3C(CC[C@H]4C[C@@H](O)[C@H](O)C[C@]34C)C1CC[C@@H]2O (stereo not given in full)	·	109.3	7.2	·	55.2*	·	60.1*	·	·
COC(=O)C1=C(c2ccc(F)cc2F)C[C@@H]2CC[C@H]1N2C(=O)NC1CCCCC1	·	101.4	1.1	·	7.7	·	·	·	·
COC(=O)C1=C(c2ccc(F)cc2OCc2ccccc2)C[C@@H]2CC[C@H]1N2C(=O)NCc1cccc(C(F)(F)F)c1	·	92.1	0.4	·	9.1	·	·	·	·
C[C@]12CCC3C(CC[C@H]4C[C@H](O)CC[C@]34C)C1C[C@H](O)[C@H]2O (stereo not given in full)	·	·	-2.2	·	·	·	·	·	·
CC(C)Oc1ccc(CCN)cc1Cl	44.1*	88.6	2.8	1.4	52.5*	i	56.5*	35.0	45.9
CC(C)COC(=O)c1ccccc1C(=O)OCC(C)C	1.2	137.2	2.4	·	-1.1	i	·	·	·
Cc1ccc(OC(=O)N(C)C[C@@H]2OCc3cnnn3CCCC(=O)N([C@@H](C)CO)C[C@H]2C)cc1	·	·	-1.8	·	·	·	·	·	·
S=C=Nc1cccc(C2(N3CCCCC3)CCCCC2)c1	·	116.8	4.4	·	29.0	·	·	·	·
CNC1CCc2cc(OC)c(OC)c(OC)c2-c2ccc(SC)c(=O)cc21 (stereo not given)	·	·	-2.3	·	·	·	·	·	·
CN1C(=O)C(=Cc2ccccc2OCc2ccccc2Cl)C(=O)N(C)C1=O	·	97.0	2.6	0.9	17.2	i	·	·	·
Cn1c(O)c(C(=Nc2ccc(F)cc2)c2ccccc2Cl)c(=O)n(C)c1=O	23.2	61.9*	-3.8	0.9	19.6	i	·	·	·	CR mimetic CP=74.7;DHE fluor count=93.4
CN(C)CC#CCn1c2ccccc2c2ccccc21	18.8	115.0	0.9	-0.7	23.6	i	·	·	·	CR mimetic CP=102.9;DHE fluor count=90.3
C[C@]12CC[C@H](O)C[C@@H]1CC[C@@H]1[C@@H]2CC[C@]2(C)[C@@H](C(=O)O)C[C@@H]12	·	103.2	-4.0	·	18.0	i	·	·	·
C[C@@H]1C[C@@H]([C@H](O)CC2CC(=O)NC(=O)C2)C(=O)[C@@H](C)C1	·	i	-6.4	·	96.9*	·	98.3*	99.2*	97.7*
C[C@]12CCC3C(CC[C@H]4C[C@@H](O)CC[C@]34C)C1C[C@@H](O)[C@]2(C)O (stereo not given in full)	·	103.3	3.8	·	50.1*	·	56.8*	·	·	CR mimetic CP=99.8;DHE fluor count=91.2
CCOC(=O)c1cc2c(cn1)[C@@H](CCO)NC2	·	·	-0.1	·	·	·	·	·	·
C[C@]12CCC3C(CC[C@H]4C[C@@H](O)CC[C@]34C)C1C[C@@H](Br)[C@@H]2O (stereo not given in full)	·	100.8	·	·	47.8	·	·	·	·
C#C[C@]1(O)[C@H](O)CC2C3CC[C@H]4C[C@@H](O)CC[C@]4(C)C3CC[C@@]21C (stereo not given in full)	·	93.9	·	·	36.9	·	·	·	·	CR mimetic CP=98.5;DHE fluor count=96.3
C[C@]12CC(=O)CC1CCC1C2CC[C@@]2(C)C1CC[C@@H]2O (stereo not given in full)	42.0*	72.2	-1.3	·	59.7*	i	61.2*	62.8*	40.1
C[C@]12CC[C@H](O)C[C@H]1CC[C@@H]1[C@@H]2CC[C@]2(C)C(=O)CC[C@@H]12	·	48.5*	-0.7	·	54.2*	·	67.5*	64.5*	56.1*	CR mimetic CP=78.1;DHE fluor count=118.4
C[C@]12CCC3C(CC[C@H]4C[C@@H](O)CC[C@]34C)C1CC[C@@]2(O)C(F)(F)F (stereo not given in full)	·	97.0	·	·	55.5*	·	54.8*	·	·	CR mimetic CP=105.1;DHE fluor count=104.7
SMILES	NALP1 inh	CR mimetic SO	V-ATPase pH	PERK inh	NALP3 yeast inh	Rce1 inhib	NALP3 yeast conf	Casp1-ASC yeast	NALP3 retest	others
CN1C(=O)/C(=C/c2cccn2-c2ccc3ccccc3c2)C(=O)NC1=S	19.8	97.8	2.4	1.5	56.2*	i	18.2	·	·
C[C@@H]1CN([C@@H](C)CO)C(=O)CCCn2cc(nn2)CO[C@H]1CN(C)C(=O)Oc1ccc2ccccc2c1	·	·	0.7	·	·	·	·	·	·
COc1ccc(OC(=O)N(C)C[C@@H]2OCc3cnnn3CCCC(=O)N([C@H](C)CO)C[C@H]2C)cc1	·	·	1.1	·	·	·	·	·	·
Cc1cc(/C=C2\C(=O)NC(=O)N(c3ccc(Br)cc3)C2=O)c(C)n1-c1cc(C(=O)O)cc(C(=O)O)c1	7.3	116.5	3.2	·	4.6	i	·	·	·
CCCCC/C(=N\O)c1c[nH]c2ccccc12	7.8	93.0	-2.5	1.2	54.9*	i	56.8*	53.1*	46.4
C[C@]12CCC3C(CCC4=C/C(=N/OCC(=O)NC(CCC(=O)O)C(=O)O)CC[C@@]43C)C1CCC2O (stereo not given in full)	10.8	58.0*	3.9	·	31.2	i	·	·	·	CR mimetic CP=94.1;DHE fluor count=106.6
CC12CCC3C(CCC4C/C(=N/O)CCC43C)C1CCC2O (stereo not given)	36.2	85.8	-0.2	0.6	62.6*	i	41.6	62.6*	46.5
C[C@]12CCC(=O)CC1CCC1C2CC[C@]2(C)C(OC(=O)CCC(=O)O)CCC12 (stereo not given in full)	18.7	64.4*	-0.3	·	49.2	i	·	·	·	CR mimetic CP=80.3;DHE fluor count=92.0
C[C@]12CC[C@@H](O)C[C@H]1CC[C@@H]1[C@@H]2CC[C@]2(C)C(=O)CC[C@@H]12	·	78.7	-2.8	·	66.0*	i	72.5*	70.5*	60.4*
CN1C(=O)C(=Cc2c(OCc3cnc(Cl)s3)ccc3ccccc23)C(=O)N(C)C1=O	2.2	105.3	-0.8	0.0	59.3*	i	58.1*	72.5*	61.7*
